Results on 40 compounds are retold here after PubChem BioAssay (NCATS).

Assay [1] addresses Glutathione peroxidase 1 (Homo sapiens) (UniProt P07203). In words: Primary qHTS Assay for Inhibitors of Recombinant Selenoprotein Glutathione Peroxidase 1 (GPX1) (AID 1845191). Further: nearly all actives have a fitted effect of over 65% in size. Further: potency means the concentration at half of the fitted maximal effect. The method, boiled down:
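GR-coupled assay: compounds preincubated 30 min at room temperature with GPX1, then reaction started with CHP; final 10 nM GPX1, 1 mM GSH, 0.5 mM CHP, 0.5 mM NADPH, 100 nM GR, 0.01% BSA, pH 7.5 Tris buffer. NADPH fluorescence (340/450 nm) read at 0 and 15 min.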
On the technique in general: In qHTS, concentration-response curves come from the screen itself.

Assay [2] deals with Phospholipid hydroperoxide glutathione peroxidase GPX4 (Homo sapiens) (UniProt P36969). Kind of assay: Primary qHTS Assay for Inhibitors of Recombinant Selenoprotein Glutathione Peroxidase 4 (GPX4) (AID 1845192). Further: nearly all actives have a fitted effect of over 65% in size. The method, boiled down:
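GR-coupled assay: recombinant GPX4 preincubated 30 min with compound at room temperature; final 200 nM GPX4, 1 mM GSH, 0.5 mM cumene hydroperoxide, 0.5 mM NADPH, 100 nM GR, 0.01% BSA, pH 7.5 Tris. NADPH fluorescence (340/450 nm) read at 0 and 15 min.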

In assay [3] the target is Luciferin 4-monooxygenase (Photinus pyralis) (UniProt P08659). Kind of assay: Primary firefly luciferase (FLuc) qHTS assay for identification of artifact compounds. (AID 1845220). Further: nearly all actives have a fitted effect of over 60% in size. The method, boiled down:
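Enzymatic FLuc inhibition assay: compounds pre-exposed to luciferin/ATP (10 uM each) for 15 min, then purified P. pyralis enzyme at 10 nM added. Read-out: luminescence at 5 min.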

Assay [4] in a line: Primary fluorescence-based thiol-reactive (MSTI) qHTS assay for identification of artifact compounds. (AID 1845221). Further: nearly all actives have a fitted effect of over 65% in size. Further: potency means the concentration at half of the fitted maximal effect. The method, boiled down:
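A multi-concentration qHTS design tested compounds against 4 uM MSTI, pH 7.4 phosphate-buffered saline. Plates were protected from light for 1 h at room temperature before imaging fluorescence.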

Assay [5] concerns Nanoluciferase (engineered Oplophorus gracilirostris luciferase). Kind of assay: Primary Nanoluciferase (NLuc) qHTS assay for identification of artifact compounds. (AID 1845222). Further: potency means the concentration at half of the fitted maximal effect. In short, it runs like this: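 S16 cell supernatant NLuc, 1:55; cpds qHTS; 15 min RT dark; Nano-Glo substrate 1:100, 5 min; luminescence; Hill fit of % inhibition.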
Assay [6] is described as follows: Primary redox qHTS assay for identification of artifact compounds. (AID 1845223). The method, boiled down:
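Amplex Red (25 uM) and HRP (250 mU/mL) in HBSS, with compounds for 15 min, then 250 uM DTT for 30 min, room temperature, dark. Fluorescence 525/598 nm read; normalized to DMSO and 10 uM DA3003; Hill fit.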

Inconclusive results are not listed. Calls of active or inactive are those of the source. The call rests on the fitted dose curve; in most records, active means well fitted curve in the direction sought with a large enough effect; inconclusive means small, poorly fitted or top-dose-only effect, or another doubt; inactive means no such curve, though single readings can be large; an effect the other way counts as inactive or inconclusive.

Glutathione peroxidase 1 (Homo sapiens), sequence (P07203 whole entry, looked up): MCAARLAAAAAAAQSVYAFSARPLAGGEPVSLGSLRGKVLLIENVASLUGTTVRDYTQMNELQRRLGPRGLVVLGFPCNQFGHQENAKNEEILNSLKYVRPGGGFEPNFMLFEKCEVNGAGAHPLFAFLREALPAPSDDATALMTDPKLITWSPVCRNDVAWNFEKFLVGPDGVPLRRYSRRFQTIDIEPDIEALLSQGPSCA
Phospholipid hydroperoxide glutathione peroxidase GPX4 (Homo sapiens), sequence (P36969 whole entry, looked up): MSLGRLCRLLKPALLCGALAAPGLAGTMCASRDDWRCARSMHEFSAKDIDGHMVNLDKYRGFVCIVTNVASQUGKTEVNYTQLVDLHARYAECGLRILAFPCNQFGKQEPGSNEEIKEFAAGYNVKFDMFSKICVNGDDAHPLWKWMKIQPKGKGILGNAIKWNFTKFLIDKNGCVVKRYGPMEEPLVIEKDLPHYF

Consider `C#CC(C)(CC)OC(=O)c1ccccc1C(=O)O` (stereo not drawn), for which the Potency result in assay [1] and in assay [2] was “inactive” each time.
Take `C[C@@H]1C[C@H]2[C@@H]3CCC4=CC(=O)C=C[C@]4(C)[C@@]3(F)[C@@H](O)C[C@]2(C)[C@@]1(O)C(=O)COC(=O)c1ccncc1`: the Potency entry in assay [1] and in assay [2] was “inactive” throughout.
Turning to `COC(=O)c1cc(Cl)ccc1NS(=O)(=O)C(F)(F)F`, the Potency entry in assay [1] and in assay [2] was “inactive” in each case.
As to `O=C(O)CCC(=O)OC[C@@H](NC(=O)C(Cl)Cl)[C@H](O)c1ccc([N+](=O)[O-])cc1`, the Potency entry in assay [1] and in assay [2] was “inactive” in each case.
As for `CC(C)C(=O)Nc1cccc(C2CN3CCSC3=N2)c1` (stereo not drawn), the Potency result in assay [1] and in assay [2] was “inactive” throughout.
On to `CCCCCN(CCCOC)C(=O)C(CCC(=O)O)NC(=O)c1ccc(Cl)c(Cl)c1` (stereo not drawn), for which the Potency entry in assay [1] and in assay [2] was “inactive” each time.
Regarding `OCCOCCN1CCN(C(c2ccccc2)c2ccc(Cl)cc2)CC1` (stereo not drawn), the Potency result in assay [1] and in assay [2] was “inactive” each time.
Consider `CC1(C)S[C@@H]2[C@H](NC(=O)C(c3ccccc3)S(=O)(=O)O)C(=O)N2[C@H]1C(=O)O` (stereo partly drawn), for which the Potency result in assay [1] and in assay [2] was “inactive” in each case.
With `CC(C)C[C@@H]1[C@H](c2ccccc2)OC(=O)N1CCCN1CCCCCC1`, the Potency result in assay [1] and in assay [2] was “inactive” in each case.
With `O=C(CS(=O)Cc1ccco1)NC/C=C\COc1cc(CN2CCCCC2)ccn1` (stereo not drawn), the Potency in assay [1] is 18 µM (active). For the same compound, the Potency entry in assay [2] is “inactive”.
The matching figures for `N#C/C(=C1/SC[C@@H](c2ccc(Cl)cc2Cl)S1)n1ccnc1`: “inactive” and “inactive”.
For `O=C(COCCOCCOCC(=O)Nc1c(I)cc(I)c(C(=O)O)c1I)Nc1c(I)cc(I)c(C(=O)O)c1I` the same measures were “inactive” and “inactive”.
The matching figures for `CC(=O)OCC(=O)[C@@]1(O)CCC2C3CCC4=CC(=O)CC[C@]4(C)C3[C@@H](O)C[C@@]21C` (stereo partly drawn): “inactive” and “inactive”.
For the compound `CN(C(=O)C(Cl)Cl)c1ccc(OC(=O)c2ccco2)cc1`, the Potency entry in assay [1] and in assay [2] was “inactive” in each case.
As for `CCOc1c(N2CCOCC2)cnn(C)c1=O`, the Potency result in assay [1] and in assay [2] was “inactive” each time.
Consider `Cc1ccc2c(Cl)cc(Cl)c(O)c2n1`, for which the Potency result in assay [1] and in assay [2] was “inactive” each time.
With `CC(=O)N(CC(=O)N(C)C)c1ccccc1`, the Potency entry in assay [1] and in assay [2] was “inactive” each time.
Regarding `CC(=O)CC/C=C(\C)CC/C=C(\C)CC/C=C(\C)CCC=C(C)C`, the Potency entry in assay [1] and in assay [2] was “inactive” throughout.
As to `CC(=O)[C@@]1(O)CC[C@H]2[C@@H]3C[C@H](C)C4=CC(=O)CC[C@]4(C)[C@H]3CC[C@@]21C`, the Potency entry in assay [1] and in assay [2] was “inactive” in each case.
For `Cc1ccc(C(=O)Oc2ccc(C(O)CNC(C)(C)C)cc2OC(=O)c2ccc(C)cc2)cc1` (stereo not drawn), the Potency entry in assay [1] and in assay [2] was “inactive” in each case.
On to `C/C(=N\O)[C@@H](C)NCC(C)(C)CN[C@H](C)/C(C)=N/O`, for which the Potency result in assay [1] and in assay [2] was “inactive” in each case.
For the compound `NS(=O)(=O)c1ccc(N2CCCCS2(=O)=O)cc1`, the Potency result in assay [1] and in assay [2] was “inactive” throughout.
Turning to `COc1cccc2c1[C@@H]1CN(CCCCn3c(=O)[nH]c4c(sc5ncc(-c6ccccc6)nc54)c3=O)C[C@@H]1CO2`, the Potency entry in assay [1] and in assay [2] was “inactive” in each case.
Take `COC(=O)C1=C(C)NC(C)=C(C(=O)OCCc2ccc(N3CCN(C(c4ccccc4)c4ccccc4)CC3)cc2)C1c1cccc([N+](=O)[O-])c1` (stereo not drawn): the Potency result in assay [1] and in assay [2] was “inactive” in each case.
Turning to `C[N+]1(CC2COC(c3ccccc3)(c3ccccc3)O2)CCCCC1` (stereo not drawn), the Potency result in assay [1], in assay [2], in assay [3], in assay [4] and in assay [5] was “inactive” each time. Also, in assay [6], the compound was called inactive.
For the compound `COc1cc(NS(=O)(=O)c2ccc(N)cc2)nc(C)n1`, the Potency entry in assay [1], in assay [2], in assay [3], in assay [4] and in assay [5] was “inactive” in each case. Besides, the compound was classed as inactive in assay [6].
Regarding `CC(=O)Oc1ccc(C2(c3ccc(OC(C)=O)cc3)Oc3ccccc3NC2=O)cc1`, the Potency entry in assay [1], in assay [2], in assay [3], in assay [4] and in assay [5] was “inactive” throughout. For the same compound, in assay [6], the result was inactive.
Turning to `O=C1NC2CCCCN2C12CCN(CCCN1c3ccccc3CCc3ccc(Cl)cc31)CC2` (stereo not drawn), the Potency entry in assay [1], in assay [2], in assay [3], in assay [4] and in assay [5] was “inactive” throughout.
For `CCCN(CCC)C(=O)C(CCC(=O)OCCCN1CCN(CCOC(=O)Cc2c(C)n(C(=O)c3ccc(Cl)cc3)c3ccc(OC)cc23)CC1)NC(=O)c1ccccc1` (stereo not drawn), the Potency result in assay [1], in assay [2], in assay [3], in assay [4] and in assay [5] was “inactive” in each case. Besides, the outcome in assay [6] was inactive.
Regarding `O=C(O)CNC(=O)CNC(=O)CNC(=O)CSC(=O)c1ccccc1`, the Potency result in assay [1], in assay [2], in assay [3], in assay [4] and in assay [5] was “inactive” throughout. Besides, the compound was classed as inactive in assay [6].
Consider `CC(=O)[C@H]1CC[C@H]2[C@@H]3C=CC4=CC(=O)CC[C@@]4(C)[C@@H]3CC[C@]12C`, for which the Potency result in assay [1], in assay [2], in assay [3], in assay [4] and in assay [5] was “inactive” in each case. In addition, the compound was called inactive in assay [6].
For `CCc1cc(S(=O)(=O)O)c2cc(C(C)C)cccc1-2`, the Potency result in assay [1], in assay [2], in assay [3] and in assay [5] was “inactive” throughout. Also, the Potency in assay [4] was 844 nM (active). The outcome in assay [6] was inactive.
Turning to `CCOC(=O)Cn1cccc1-c1nc(-c2ccc(OC)cc2)c(-c2ccc(OC)cc2)s1`, the Potency entry in assay [1], in assay [2], in assay [3], in assay [4] and in assay [5] was “inactive” throughout. In addition, in assay [6], the call was inactive.
In the case of `CO[C@]1(NC(=O)CSC(F)F)C(=O)N2C(C(=O)O)=C(CSc3nnnn3CCO)CO[C@H]21`, the Potency entry in assay [1], in assay [2], in assay [3], in assay [4] and in assay [5] was “inactive” throughout. In assay [6], the compound was classed as inactive.
Consider `COc1cc(C(=O)OC(COCCC(C)C)CN2CCOCC2)cc(OC)c1OC` (stereo not drawn), for which the Potency result in assay [1], in assay [2], in assay [3], in assay [4] and in assay [5] was “inactive” each time. In addition, the outcome in assay [6] was inactive.
On to `Cc1ccccc1C(=O)N1CC/C(=N\OS(=O)(=O)O)c2ccc(Cl)cc21`, for which the Potency result in assay [1], in assay [2], in assay [3] and in assay [4] was “inactive” in each case. Besides, the Potency in assay [5] was 26.9 µM (active). Further, in assay [6], the compound was called inactive.
In the case of `CN1[C@@H]2CC[C@H]1CC(NC(=O)n1c(=O)[nH]c3ccccc31)C2` (stereo partly drawn), the Potency entry in assay [1], in assay [2], in assay [3], in assay [4] and in assay [5] was “inactive” throughout. Further, the compound was classed as inactive in assay [6].
As for `O=C1CC[C@H](C(=O)N2CCCCC2)N1`, the Potency result in assay [1], in assay [2], in assay [3], in assay [4] and in assay [5] was “inactive” throughout. Further, the compound was called inactive in assay [6].
Turning to `CCN1C(=O)c2ccccc2C1Nc1ccc(OCCN2CCCCC2)cc1` (stereo not drawn), the Potency result in assay [1], in assay [2], in assay [3], in assay [4] and in assay [5] was “inactive” throughout. Further, the compound was called inactive in assay [6].
`CC(C(O)c1ccccc1)N(C)CCOC(c1ccccc1)c1ccccc1` (stereo not drawn): the Potency result in assay [1], in assay [2], in assay [3], in assay [4] and in assay [5] was “inactive” throughout. For the same compound, in assay [6], the compound was called inactive.
